SENP7 inh = SENP7 protease inhibition; inhibition, % at 5 µM; AID 434973; actives 1.5% (n = 330,000); recombinant SENP7, Z-RLRGG-aminoluciferin luminescence, 40 min;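 active means inhibition above about 50% at the single test dose, limit read from the data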
Target sequence (Q9BQF6 706-1050 limits assumed): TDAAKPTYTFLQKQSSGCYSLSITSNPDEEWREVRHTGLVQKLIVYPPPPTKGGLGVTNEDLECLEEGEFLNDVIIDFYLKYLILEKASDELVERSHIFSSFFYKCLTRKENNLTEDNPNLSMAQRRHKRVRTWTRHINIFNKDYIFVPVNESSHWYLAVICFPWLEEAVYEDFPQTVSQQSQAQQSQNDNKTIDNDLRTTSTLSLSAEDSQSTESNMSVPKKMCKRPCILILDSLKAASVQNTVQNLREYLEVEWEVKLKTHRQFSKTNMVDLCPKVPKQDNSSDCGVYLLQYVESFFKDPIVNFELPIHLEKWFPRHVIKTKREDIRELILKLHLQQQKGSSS
SENP6 block = blocks the human protease SENP6. AID 2599. actives 1.8% (n = 330,000). inhibition, % at 10 µM. Recombinant SENP6 catalytic domain, aminoluciferin luminescence. Q9GZR1;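 active means inhibition above about 50% at the single tested dose, limit read from the data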
SENP8 block-1 = SENP8 (human) protease inhibition. actives 0.64% (n = 360,000). recombinant SENP8, Nedd8 substrate fluorescence. inhibition, % at 20 µM. Q96LD8; in the data active means inhibition mostly above about 40%, no sharp cut-off; inactive means mostly below about 27%
SENP8 block-2 = SENP8 protease inhibition; AID 2540; Q96LD8; inhibition, % at 10 µM; purified SENP8, Z-RLRGG-aminoluciferin cleavage, luminescence; actives 1.2% (n = 330,000); in the data active means inhibition above about 50%
C8 TRAIL sens = sensitizes caspase-8 expressing cells to TRAIL. NB7+C8 cells + TRAIL, ATPlite viability luminescence. inhibition (viability loss, TRAIL sensitization), % at 10 µM. actives 1% (n = 360,000);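 active means compounds causing at least 50% loss of cell viability in the single-dose screen, relative to plate controls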
PPC-1+TRAIL kill = kills PPC-1 cancer cells in the presence of TRAIL; PPC-1 cells + TRAIL, ATPLite viability luminescence; cell killing (% activity), % at 4 µM or 5 µM; actives 0.41% (n = 220,000); AID 1443;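 active means cell killing above 50% in the first pass at 4 µM, then a duplicate retest at 5 µM averaging 50% or more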
A number is an active result. In the library only some 3% were active in any assay of this set; here they are far more common.

How did CCC(=O)Nc1cccc(-c2nnc(-c3cccc(NC(=O)CC)c3)o2)c1 do in these assays?
SENP7 inh: inactive; SENP6 block: inactive; SENP8 block-1: inactive; SENP8 block-2: inactive; C8 TRAIL sens: inactive; PPC-1+TRAIL kill: inactive

What do the screens show for `O=C(CNC(=O)c1cccnc1)N=Nc1c(O)[nH]c2c(Br)cc(Br)cc12`?
SENP7 inh: inactive; SENP6 block: inactive; SENP8 block-1: 44; SENP8 block-2: inactive; C8 TRAIL sens: inactive

What do the screens show for `Cc1ccc(S(=O)(=O)N2[C@@H](c3ccc(F)cc3)C(C(=O)O)=C[C@H]2CC2CCCC2)cc1`?
SENP7 inh: inactive; SENP6 block: inactive; SENP8 block-1: inactive; SENP8 block-2: inactive; C8 TRAIL sens: inactive

What do the screens show for `CCOC(=O)C1=C(CCc2ccccc2)NC(=O)NC1c1ccc(C#N)cc1` (stereo not given)?
SENP7 inh: inactive; SENP6 block: inactive; SENP8 block-1: inactive; SENP8 block-2: inactive; C8 TRAIL sens: inactive

What do the screens show for `CC(C)CC(NC(=O)CNC(=O)C1O[C@@H]2OC(C)(C)O[C@@H]2[C@H]2OC(C)(C)O[C@@H]12)C(=O)O` (stereo not given in full)?
SENP7 inh: inactive; SENP6 block: inactive; SENP8 block-1: inactive; SENP8 block-2: inactive; C8 TRAIL sens: inactive; PPC-1+TRAIL kill: inactive

Results for O=C(O)c1cc(NN=Nc2cccc([N+](=O)[O-])c2)cc([N+](=O)[O-])c1 ?
SENP7 inh: inactive; SENP6 block: 77.4; SENP8 block-1: inactive; SENP8 block-2: 57.5; C8 TRAIL sens: inactive; PPC-1+TRAIL kill: inactive

Results for O=C(O)c1ccc(N=Nc2c(O)[nH]c3ccccc23)cc1 ?
SENP7 inh: 99.6; SENP6 block: 99.3; SENP8 block-1: inactive; SENP8 block-2: 97.3; C8 TRAIL sens: inactive; PPC-1+TRAIL kill: inactive

Results for O=C1N=C(N2CCCC2C(=O)O)S/C1=C\c1ccco1 (stereo not given) ?
SENP7 inh: inactive; SENP6 block: inactive; SENP8 block-1: inactive; SENP8 block-2: inactive; C8 TRAIL sens: inactive; PPC-1+TRAIL kill: inactive

What do the screens show for `COC1=C(N)C(=O)c2nc(-c3nc(C(=O)O)c(C)c(-c4ccc(OC)c(OC)c4O)c3N)ccc2C1=O`?
SENP7 inh: 66.7; SENP6 block: 80.5; SENP8 block-2: 82.1; PPC-1+TRAIL kill: inactive

How did CN(C)C(=O)c1ccc(N=Nc2c(O)c3ccccc3[nH]c2=O)cc1 do in these assays?
SENP8 block-1: inactive; C8 TRAIL sens: 76.2

How did Cc1ccnc(NC(=S)NC(=O)c2cccs2)c1 do in these assays?
SENP7 inh: inactive; SENP6 block: inactive; SENP8 block-1: inactive; SENP8 block-2: inactive; C8 TRAIL sens: 88.8; PPC-1+TRAIL kill: 61.1

What do the screens show for `COc1ccc2cc1Oc1ccc(cc1)CC1c3c(cc(OC)c4c3Oc3cc5c(cc3O4)CCNC5C2)CCN1C` (stereo not given)?
SENP7 inh: inactive; SENP6 block: inactive; SENP8 block-1: 44.6; SENP8 block-2: inactive; C8 TRAIL sens: 92.9; PPC-1+TRAIL kill: inactive

What do the screens show for `CC(C)c1cc(C(C)C)c(S(=O)(=O)NC(c2ccccn2)C23CC2C3)c(C(C)C)c1` (stereo not given)?
SENP8 block-1: inactive; C8 TRAIL sens: inactive

Results for CCc1nnc(NC(=O)CSc2ccc(-c3nc4ccc(C)cc4[nH]3)cn2)s1 ?
SENP7 inh: inactive; SENP6 block: inactive; SENP8 block-1: inactive; SENP8 block-2: inactive; C8 TRAIL sens: 53.7; PPC-1+TRAIL kill: inactive

What do the screens show for `CC(=O)Nc1ccc(NC(=O)Nc2ccc3c(c2)N(C)C(=O)CS3)cc1`?
SENP7 inh: inactive; SENP6 block: inactive; SENP8 block-1: inactive; SENP8 block-2: inactive; C8 TRAIL sens: inactive; PPC-1+TRAIL kill: inactive

How did Cc1nc2nc(C)n(CCN3CCOCC3)c(=O)c2c(-c2cccc([N+](=O)[O-])c2)c1C(=O)CCCCCCCCCCN1CCC(c2ccccc2)(c2ccccc2)CC1 do in these assays?
SENP8 block-1: inactive; C8 TRAIL sens: 92

How did O=C1c2ccccc2/C(=C\C#Cc2ccccn2)N1c1ccccc1 do in these assays?
SENP7 inh: inactive; SENP6 block: inactive; SENP8 block-1: inactive; SENP8 block-2: inactive; C8 TRAIL sens: 73.8

Results for Cc1ccc(S(=O)(=O)N(C)C)cc1NC(=S)Nc1cccc2ccccc12 ?
SENP7 inh: 56.5; SENP6 block: 90.4; SENP8 block-1: inactive; SENP8 block-2: 84.1; C8 TRAIL sens: inactive

How did Cc1c(OCC(=O)NCC(O)c2ccccc2)ccc2c3c(c(=O)oc12)CCCC3 (stereo not given) do in these assays?
SENP7 inh: inactive; SENP6 block: inactive; SENP8 block-1: inactive; SENP8 block-2: inactive; C8 TRAIL sens: inactive

What do the screens show for `O=[N+]([O-])c1cc(/C=N/N2CCN(C3c4ccccc4-c4ccccc43)CC2)ccc1Cl`?
SENP7 inh: inactive; SENP6 block: inactive; SENP8 block-1: 47; SENP8 block-2: inactive; C8 TRAIL sens: inactive; PPC-1+TRAIL kill: inactive

Screening data (PubChem)
